The record followed here is the supplement of paper PMC12067093, “Discovery and optimisation of a covalent ligand for TRIM25 and its application to targeted protein ubiquitination” (Chemical Science, 2025).

Targets with the largest changes are over-represented here; the source holds about 21,000 in all.

The assay has as its target SLTM_Q9NWH9_107_KHEADELSGDASVEDDAFIKDCELENQEAHEQDGNDELK (UniProt Q9NWH9). As to the kind of experiment: probe-labelled cysteine peptide fold change vs DMSO (competition) (log2 fold change); higher = less target engagement (more negative = stronger competition). Conditions: THP-1, incubation time: 4 h.
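Also: competitive profiling in live THP-1 cells: cysteine peptides tagged with an iodoacetamide desthiobiotin (IA-DTB) probe, intensity after compound treatment relative to DMSO-treated cells.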

UniProt Q9NWH9, sequence (Q9NWH9 whole entry, looked up): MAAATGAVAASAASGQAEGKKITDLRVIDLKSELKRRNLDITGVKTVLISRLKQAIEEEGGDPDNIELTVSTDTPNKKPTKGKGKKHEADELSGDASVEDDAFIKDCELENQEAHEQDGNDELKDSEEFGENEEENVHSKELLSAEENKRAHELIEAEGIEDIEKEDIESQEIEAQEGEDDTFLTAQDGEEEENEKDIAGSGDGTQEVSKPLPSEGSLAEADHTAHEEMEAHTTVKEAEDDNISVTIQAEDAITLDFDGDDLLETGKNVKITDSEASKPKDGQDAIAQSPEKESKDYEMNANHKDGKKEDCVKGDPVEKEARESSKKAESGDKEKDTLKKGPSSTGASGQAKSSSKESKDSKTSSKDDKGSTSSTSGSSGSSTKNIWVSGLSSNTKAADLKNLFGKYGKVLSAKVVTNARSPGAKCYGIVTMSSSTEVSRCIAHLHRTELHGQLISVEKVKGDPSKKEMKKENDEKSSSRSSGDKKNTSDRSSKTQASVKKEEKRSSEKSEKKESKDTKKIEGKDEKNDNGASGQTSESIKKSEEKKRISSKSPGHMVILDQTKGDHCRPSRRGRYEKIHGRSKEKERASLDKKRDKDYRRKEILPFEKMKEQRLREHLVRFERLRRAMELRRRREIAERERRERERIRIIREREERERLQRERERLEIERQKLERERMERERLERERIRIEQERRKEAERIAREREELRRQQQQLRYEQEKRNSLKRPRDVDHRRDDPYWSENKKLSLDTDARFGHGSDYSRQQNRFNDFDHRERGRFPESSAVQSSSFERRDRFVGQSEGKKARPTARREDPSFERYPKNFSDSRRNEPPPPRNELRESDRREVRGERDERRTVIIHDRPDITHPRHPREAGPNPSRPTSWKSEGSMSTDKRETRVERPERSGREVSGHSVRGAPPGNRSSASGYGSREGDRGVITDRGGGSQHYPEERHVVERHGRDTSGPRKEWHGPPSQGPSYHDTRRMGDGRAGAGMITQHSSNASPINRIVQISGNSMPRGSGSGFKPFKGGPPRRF

With `Cc1cc(C(=O)N2CCCN(C(=O)CCl)CC2)ccc1-c1ccccc1` [compound 10], the “probe-labelled cysteine peptide fold change” value is, setting by setting: (10 µM) 0.0217; (50 µM) -1.37.
